Rows were chosen to be rich in hits. Some 5.3% of all compounds tested hit in one or more screens of this group.
ALOX12 inhib: qHTS Assay for Inhibitors of 12-hLO (12-human lipoxygenase); purified 12-hLO, xylenol orange hydroperoxide absorbance; 0.12% of 150,000 active; Potency, µM (series often up to 57.1 µM), inactives show at the highest dose activity change, negative = inhibition, usual class: inhibitors; Polyunsaturated fatty acid lipoxygenase ALOX12 (Homo sapiens), P18054; also: potency is read from the fitted curve at half-maximal effect; % is scaled to controls: 0 for no effect and ±100 for the full control effect; nearly all actives have a fitted effect of over 55% in size
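Purified human 12hLO (150 nM), preincubated 15 min with compound, then 40 uM arachidonic acid for 30 min, room temperature, Hepes pH 7.0 with 0.01% Triton X-100. Hydroperoxide detected by ferrous iron/xylenol orange; 573/405 nm absorbance ratio gives reaction progress.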
IMPase Li cell: qHTS Assay for Identifying the Cell-Membrane Permeable IMPase Inhibitors: Potentiation with Lithium | CHO-M1 cells, IP1 TR-FRET (IP-One), carbachol + lithium | Potency, µM (highest dose often 59.4 µM), inactives show top-dose activity, negative = IMPase inhibition, hits mostly inhibitors | 0.35% of 210,000 active;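 also: IP1 builds up when IMPase is blocked and the TR-FRET signal falls; potency is read from the fitted curve at half-maximal effect; plate controls were basal vehicle for no effect and high inhibitor control for full effect; nearly all actives have a fitted effect of over 50% in size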
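IP1 accumulation measured by competitive TR-FRET in lysed CHO-M1 cells after 30 min compound exposure at 37C, with a small lithium addition to potentiate weak responses. Hill-equation AC50 from ratio and donor-channel data.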
IMPase inh: qHTS Assay for Identifying the Cell-Membrane Permeable IMPase Inhibitors | Inositol monophosphatase 1 (Rattus norvegicus), P97697 | CHO-M1 cells, IP1 accumulation, HTRF TR-FRET ratio | inhibition (IP1 accumulation), % at 46.1 µM | 120,000 tested, under 10 active; active = well fitted curve in the direction sought with a large enough effect in the signal ratio, not every such curve was filed as active; inconclusive = small, poorly fitted or top-dose-only effect, or a change in a side signal; inactive = no such curve, though single readings can be large or run the other way; the % refers to the signal ratio;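 also: cells stimulated with carbachol in lithium chloride buffer; plate controls were DMSO basal wells for no effect and reference inhibitor wells for full effect; higher means more IMPase inhibition seen as more IP1 and lower FRET ratio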
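CHO-M1 cells (CHO stably expressing M1 receptor), compound up to 46 uM final, stimulated with carbachol (50 uM as added) in buffer with 50mM LiCl, pH 7.4, 30 min at 37C. Cytosolic IP1 read by TR-FRET; AC50 from Hill fits.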
15-hLO-2 inh: qHTS Assay for Inhibitors of 15-hLO-2 (15-human lipoxygenase 2) | Potency, µM (series often up to 57.1 µM), without a hit: top-dose activity change, negative = inhibition, usual class: inhibitors | purified 15hLO-2, xylenol orange hydroperoxide absorbance | 0.56% of 110,000 active | Polyunsaturated fatty acid lipoxygenase ALOX15B (Homo sapiens), O15296; also: potency is read from the fitted curve at half-maximal effect; % is scaled to controls: 0 for no effect and ±100 for the full control effect; nearly all actives have a fitted effect of over 60% in size
Target sequence (O15296 whole entry, looked up): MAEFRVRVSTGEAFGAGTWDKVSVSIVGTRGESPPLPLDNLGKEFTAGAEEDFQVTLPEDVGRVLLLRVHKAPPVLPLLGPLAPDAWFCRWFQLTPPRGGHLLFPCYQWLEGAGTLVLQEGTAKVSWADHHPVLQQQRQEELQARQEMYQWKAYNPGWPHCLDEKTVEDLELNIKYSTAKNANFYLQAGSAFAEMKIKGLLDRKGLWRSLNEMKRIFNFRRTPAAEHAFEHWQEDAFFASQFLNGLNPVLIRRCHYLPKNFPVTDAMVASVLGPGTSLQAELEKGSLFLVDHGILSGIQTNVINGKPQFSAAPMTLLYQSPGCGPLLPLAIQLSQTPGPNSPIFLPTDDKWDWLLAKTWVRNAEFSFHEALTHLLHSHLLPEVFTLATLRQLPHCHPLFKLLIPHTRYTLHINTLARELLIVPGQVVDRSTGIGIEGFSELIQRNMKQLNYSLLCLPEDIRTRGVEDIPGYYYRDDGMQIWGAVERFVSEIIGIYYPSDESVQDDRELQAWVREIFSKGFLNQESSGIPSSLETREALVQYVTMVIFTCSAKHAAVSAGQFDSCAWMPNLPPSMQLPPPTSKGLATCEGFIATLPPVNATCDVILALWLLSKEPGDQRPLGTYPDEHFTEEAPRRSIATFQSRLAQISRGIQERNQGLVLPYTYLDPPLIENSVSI
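Purified human 15hLO-2 (50 nM final) preincubated with compounds 15 min at room temperature in 25 mM Hepes pH 7.5, 0.01% Triton X-100, then 45 uM arachidonic acid added for 90 min; hydroperoxide detected via ferrous/xylenol orange, 573/405 nm absorbance ratio.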
PNC assembly inh: High Content Assay for Compounds that inhibit the Assembly of the Perinucleolar Compartment. 3.1% of 140,000 active. PC3M PTB-GFP, PNC prevalence imaging, 16 h; active compounds read low. activity change (PNC), negative = inhibition, % at 10 µM;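 active = readout at or below -70, meaning at least 70% loss of cells showing the perinucleolar compartment, a nuclear body marking cancer cells; inconclusive = readout between -30 and a set limit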;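 also: plate controls were DMSO wells for no effect and camptothecin positive control wells for full effect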
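Compounds are pinned in duplicate onto adhered PC3M cells stably expressing GFP-tagged PTB and incubated 16 h at 37 C. Cells are then fixed, nuclei stained with Hoechst, and PNC-positive cells counted.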
HPGD inh: qHTS Assay for Inhibitors of HPGD (15-Hydroxyprostaglandin Dehydrogenase); Potency, µM, inactives show at the top dose activity change, negative = inhibition, most hits filed as inhibitors; 4.3% of 150,000 active; purified HPGD, NADH fluorescence kinetic, PGE2 substrate; AID 894, 2007; active = well fitted inhibition curve with a large enough effect, not every such curve was filed as active; inconclusive = small, poorly fitted or top-dose-only effect, or another doubt; inactive = no such curve, though single readings can be large or run the other way; also: potency is read from the fitted curve at half-maximal effect; % is scaled to controls: 0 for no effect and ±100 for the full control effect
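NADH formation kinetics: reaction with 30 uM PGE2 and 1 mM NAD+ (final), 20 nM enzyme, Tris-HCl pH 8 with Tween 20, after 15 min compound preincubation at room temperature. Fluorescence change, last versus first of five reads.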
HPGD inh conf: Confirmation qHTS Assay for Inhibitors of HPGD (15-Hydroxyprostaglandin Dehydrogenase); AID 2429, 2010; Potency, µM (doses to about 57.1 µM), without a hit: top-dose activity change, negative = inhibition, hits mostly inhibitors; shares compounds with HPGD inh; 90% of 90 active; recombinant HPGD, NADH fluorescence, PGE2 substrate; calls by dose curve
The depositor's hits bear a star; ? = inconclusive; . = not tested or not shown; [ ] = another dose, or the depositor's remark. Unless noted, calls follow the shape of the dose curve; as a rule, active = well fitted curve in the direction sought with a large enough effect; inconclusive = small, poorly fitted or top-dose-only effect, or another doubt; inactive = no such curve, though single readings can be large; an effect the other way counts as inactive or inconclusive.

SMILES	ALOX12 inhib	IMPase Li cell	IMPase inh	15-hLO-2 inh	PNC assembly inh	HPGD inh	others
CSc1nncc(/C(C)=N\Nc2cccc(C)c2)n1	-13%	0%[38.3 µM]	7	3.2µM*	30	-13%
O=C(NC1CCCC1)C1CCN(c2nccs2)CC1	-4%	-1%	0	.	-6	14µM*
COc1cc2c(cc1NC(=O)CN(C)Cc1ccc(OC)c(OC)c1)oc1ccccc12	1%	.	8	.	-26	.
C=CCN1C(=O)/C(=C\c2ccco2)C(C(=O)OC)=C1C	27%	2%	.	.	21	32µM*
CC(C)=CC(=O)Nc1nnc(C)s1	0%	1%	-1	.	-108*	4%
Cc1cc2cc(CNC(=O)Nc3cccc(Cl)c3)ccc2n1C	-8%	4%[38.3 µM]	-23	-6%	-26	-13%
Fc1ccc(CSc2nc3ncc(Br)cc3[nH]2)cc1	9%	14µM*	3	-7%	12	0.63µM*
COCCn1nnnc1CN1CCC(C)CC1	4%	6%	-2	.	-100*	-7%
CCN(CC(=O)Nc1cc(Cl)ccc1C)c1ncnc2sc(C)c(C)c12	-1%	19%	24	.	?	?
O=[N+]([O-])c1ccccc1Oc1ccccc1Cl	0%	12%	.	.	26	32µM*
COc1ccc2[nH]cc(CCNc3ccnc(-c4ccccc4Cl)n3)c2c1	.	40%	.	18%	.	.
Cc1cc(Br)cc2cn[nH]c12	.	-13%	.	.	.	.
CCN(CC)COC(=S)S	-14%[11.4 µM]	4%	.	6%[11.4 µM]	.	3.2µM*
C/C(=N/O)c1ccc2cc(Br)c3ccccc3c2c1	0%[11.4 µM]	-2%	.	8%[11.4 µM]	.	-3%
O=C(c1nsc(Cl)c1Cl)N1CCCCC1	-7%	-8%[38.3 µM]	-6	4%	33	2.5µM*
CCc1ccc(C2CC(=O)N3CN(c4ccccc4)CSC3=C2C#N)cc1 (configuration not stated)	?	-4%[38.3 µM]	-3	7.9µM*	32	7.9µM*
CC1CCN(C(=O)c2cc(F)c(F)cc2Cl)CC1	3%	-1%	9	.	-100*	13µM*
O=C(CSc1nc(-c2ccccc2)nn1C(=O)c1ccccc1)Nc1cccc([N+](=O)[O-])c1	0%	15%[38.3 µM]	9	.	54	1.3µM*	HPGD inh conf=2.5µM*
S=c1[nH]nc(Cc2cccs2)n1-c1ccccc1Cl	.	2%	.	.	.	.
CC(C)CC(c1nnnn1Cc1ccc(F)cc1)N1CCC(C(N)=O)CC1 (configuration not stated)	.	11%	.	.	.	.
O=S(=O)(Nc1cc(Sc2cccc3cccnc23)c(O)c2ccccc12)c1ccccc1	-5%	12%	.	.	-103*	1.1µM*	HPGD inh conf=0.63µM*
CCC(C)(C(=O)NC1CCCC1)N(C(=O)CC1NC(=O)NC1=O)c1ccc(C)cc1 (configuration not stated)	3%	29%[38.3 µM]	6	3%	27	-2%
CCn1cc(SCC(=O)N2CCOCC2)c2ccccc21	2%	24%[38.3 µM]	1	-5%	?	-4%
Cc1ccc(S(=O)(=O)N(Cc2cc3cc4c(cc3[nH]c2=O)OCCO4)CC2CCCO2)cc1 (configuration not stated)	2%	7.1µM*	-9	-1%	38	?
Cc1ccc(C(=O)NN2C(=O)C3C4c5ccccc5C(c5ccccc54)C3C2=O)cc1 (configuration not stated)	3%	1%	-5	.	79	-7%
SMILES	ALOX12 inhib	IMPase Li cell	IMPase inh	15-hLO-2 inh	PNC assembly inh	HPGD inh	others
NC1=CC(=O)c2cccc3cccc1c23	-3%	13µM*	?	.	104	-14%
CCOC(=O)Cc1cc(=O)n2[nH]cc(-c3cccc(Br)c3)c2n1	.	8%	.	.	.	.
CCOC(=O)N1CCc2c(sc3c2C(=O)NC(c2cc(OC)c(OC)c(OC)c2)N3)C1 (configuration not stated)	.	.	1	.	.	.
CCOC(=O)C1=C(CN2c3ccccc3CC2C)NC(=O)NC1c1ccccc1 (configuration not stated)	-5%	0%[38.3 µM]	-17	6%	32	-3%
CC1CCN(C(=S)c2ccc(N(C)C)cc2)CC1	.	7%	.	.	.	.
CC12CCC(C(=O)NCc3ccc4c(c3)OCO4)(C(=O)C1=O)C2(C)C (configuration not stated)	-11%	9%[38.3 µM]	-3	-11%	36	-13%
COC(=O)CSc1nc2nc(C)c(Br)cc2[nH]1	0%	-12%[38.3 µM]	-8	-5%	-22	-17%	HPGD inh conf=?
O=P(O)(O)CP(=O)(O)O	-13%	-9%[38.3 µM]	-1	5%	-100*	-6%
